Source: PubChem BioAssay
Calls of active or inactive are those of the source.

Assays:
[1] = small molecules captured by biotinylated probe aFSTL3 – biochemical, small-molecule microarray, fluorescence 635/667, stem cell growth factor project, primary screen (AID 1064); details: higher = more signal;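 also: measures binding of the biotinylated anti-FSTL3 antibody to printed compounds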
[2] = binders from COS7 lysate, DM2A8 probe, primary screen, torsin A project, cell lysate, small-molecule microarray, fluorescence 635/667 (AID 1065); details: higher = more signal, COS7 lysate expressing mutant human TOR1A
[3] = small molecules captured by biotinylated probe aFGF2 – biochemical, small-molecule microarray, fluorescence 635/667, stem cell growth factor project, primary screen (AID 1067); details: higher = more signal;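 also: measures binding of biotinylated aFGF2 protein to printed compounds on slides; z-score merges feature fluorescence and signal-to-noise across triplicate slides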
[4] = small molecules captured by biotinylated probe aFGF10 – biochemical, small-molecule microarray, fluorescence 635/667, stem cell growth factor project, primary screen (AID 1071); details: higher = more signal;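 also: score merges 667 nm spot intensity and signal to noise from triplicate slides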
[5] = target: Neurogenic locus notch homolog protein 2 (Homo sapiens) (UniProt Q04721); test: small molecules binding Notch2 protein – biochemical, small-molecule microarray, 635 nm fluorescence, stem cell growth factors, primary screen (AID 1073); details: higher = more signal
Neurogenic locus notch homolog protein 2 (Homo sapiens), sequence (Q04721 whole entry, looked up, canonical isoform): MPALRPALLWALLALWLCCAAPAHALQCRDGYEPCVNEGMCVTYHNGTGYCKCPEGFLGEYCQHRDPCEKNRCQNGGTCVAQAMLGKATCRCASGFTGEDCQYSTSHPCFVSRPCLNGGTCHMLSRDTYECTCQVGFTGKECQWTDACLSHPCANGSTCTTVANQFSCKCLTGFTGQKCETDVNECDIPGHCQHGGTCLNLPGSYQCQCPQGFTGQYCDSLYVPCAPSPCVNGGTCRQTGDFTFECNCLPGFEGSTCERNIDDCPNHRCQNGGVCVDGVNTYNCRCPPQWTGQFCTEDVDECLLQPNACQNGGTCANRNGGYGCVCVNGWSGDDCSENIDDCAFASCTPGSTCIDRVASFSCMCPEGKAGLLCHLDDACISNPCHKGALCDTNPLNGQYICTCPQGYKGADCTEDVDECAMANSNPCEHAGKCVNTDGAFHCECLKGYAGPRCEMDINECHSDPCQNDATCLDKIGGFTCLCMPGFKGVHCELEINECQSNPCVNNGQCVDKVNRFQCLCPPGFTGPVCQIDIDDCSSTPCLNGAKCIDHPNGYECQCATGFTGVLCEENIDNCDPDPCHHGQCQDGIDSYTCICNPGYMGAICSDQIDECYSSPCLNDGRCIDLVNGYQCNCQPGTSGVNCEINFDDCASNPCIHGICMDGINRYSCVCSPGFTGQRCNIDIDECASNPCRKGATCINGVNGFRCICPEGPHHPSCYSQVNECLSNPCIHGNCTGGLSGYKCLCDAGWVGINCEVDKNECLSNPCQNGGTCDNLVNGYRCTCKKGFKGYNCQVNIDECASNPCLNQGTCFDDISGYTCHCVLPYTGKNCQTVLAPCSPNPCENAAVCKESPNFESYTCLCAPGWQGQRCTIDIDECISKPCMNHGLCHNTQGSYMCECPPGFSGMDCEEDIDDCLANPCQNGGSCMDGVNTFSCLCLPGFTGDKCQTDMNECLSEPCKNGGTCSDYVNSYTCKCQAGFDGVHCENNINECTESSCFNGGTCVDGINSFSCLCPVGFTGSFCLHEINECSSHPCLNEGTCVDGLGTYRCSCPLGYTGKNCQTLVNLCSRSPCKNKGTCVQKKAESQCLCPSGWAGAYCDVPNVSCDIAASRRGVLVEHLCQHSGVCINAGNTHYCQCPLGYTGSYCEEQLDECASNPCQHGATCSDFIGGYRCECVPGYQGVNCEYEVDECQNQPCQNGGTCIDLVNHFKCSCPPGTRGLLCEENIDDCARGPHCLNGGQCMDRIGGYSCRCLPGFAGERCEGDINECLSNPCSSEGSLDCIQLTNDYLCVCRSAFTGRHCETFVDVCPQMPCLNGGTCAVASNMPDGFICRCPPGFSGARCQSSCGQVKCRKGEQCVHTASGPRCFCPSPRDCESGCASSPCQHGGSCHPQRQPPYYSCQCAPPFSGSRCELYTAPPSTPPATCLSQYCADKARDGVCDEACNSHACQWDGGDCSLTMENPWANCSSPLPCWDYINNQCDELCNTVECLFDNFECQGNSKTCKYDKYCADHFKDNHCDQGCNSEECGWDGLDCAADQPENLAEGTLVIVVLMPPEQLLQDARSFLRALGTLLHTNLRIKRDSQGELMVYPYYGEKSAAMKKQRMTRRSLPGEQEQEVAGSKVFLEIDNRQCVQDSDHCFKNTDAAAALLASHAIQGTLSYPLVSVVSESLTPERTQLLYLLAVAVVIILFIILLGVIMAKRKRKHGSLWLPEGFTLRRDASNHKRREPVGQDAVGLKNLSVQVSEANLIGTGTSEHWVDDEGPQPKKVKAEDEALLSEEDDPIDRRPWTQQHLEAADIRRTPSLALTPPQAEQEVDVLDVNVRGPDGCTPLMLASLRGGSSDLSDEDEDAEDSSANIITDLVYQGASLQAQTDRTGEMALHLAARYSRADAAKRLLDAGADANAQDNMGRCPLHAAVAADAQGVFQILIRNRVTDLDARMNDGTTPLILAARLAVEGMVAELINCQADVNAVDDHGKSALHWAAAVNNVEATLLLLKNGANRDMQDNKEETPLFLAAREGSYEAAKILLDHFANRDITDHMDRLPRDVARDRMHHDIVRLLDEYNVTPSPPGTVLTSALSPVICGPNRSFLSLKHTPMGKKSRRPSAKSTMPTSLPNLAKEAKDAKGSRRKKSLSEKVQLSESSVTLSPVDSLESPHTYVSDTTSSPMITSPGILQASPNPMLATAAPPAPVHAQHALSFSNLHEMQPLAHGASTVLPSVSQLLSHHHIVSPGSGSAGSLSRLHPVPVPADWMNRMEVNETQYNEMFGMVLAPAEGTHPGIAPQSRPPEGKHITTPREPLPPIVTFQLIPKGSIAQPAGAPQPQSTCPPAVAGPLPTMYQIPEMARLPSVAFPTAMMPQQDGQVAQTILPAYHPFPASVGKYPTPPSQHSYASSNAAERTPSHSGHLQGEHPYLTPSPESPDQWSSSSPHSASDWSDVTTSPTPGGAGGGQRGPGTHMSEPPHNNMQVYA

[6] = target: Pro-neuregulin-1, membrane-bound isoform (Homo sapiens) (UniProt Q02297); test: small molecules binding neuregulin-1 protein – biochemical, small-molecule microarray, fluorescence 635/667, psychiatric disease protein project, primary screen (AID 1075); details: NRG1 binding, 635 nm fluorescence, higher = more signal;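 also: score combines 667 nm spot fluorescence with signal to noise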
Pro-neuregulin-1, membrane-bound isoform (Homo sapiens), sequence (Q02297 whole entry, looked up, the tested form may be a part, canonical isoform): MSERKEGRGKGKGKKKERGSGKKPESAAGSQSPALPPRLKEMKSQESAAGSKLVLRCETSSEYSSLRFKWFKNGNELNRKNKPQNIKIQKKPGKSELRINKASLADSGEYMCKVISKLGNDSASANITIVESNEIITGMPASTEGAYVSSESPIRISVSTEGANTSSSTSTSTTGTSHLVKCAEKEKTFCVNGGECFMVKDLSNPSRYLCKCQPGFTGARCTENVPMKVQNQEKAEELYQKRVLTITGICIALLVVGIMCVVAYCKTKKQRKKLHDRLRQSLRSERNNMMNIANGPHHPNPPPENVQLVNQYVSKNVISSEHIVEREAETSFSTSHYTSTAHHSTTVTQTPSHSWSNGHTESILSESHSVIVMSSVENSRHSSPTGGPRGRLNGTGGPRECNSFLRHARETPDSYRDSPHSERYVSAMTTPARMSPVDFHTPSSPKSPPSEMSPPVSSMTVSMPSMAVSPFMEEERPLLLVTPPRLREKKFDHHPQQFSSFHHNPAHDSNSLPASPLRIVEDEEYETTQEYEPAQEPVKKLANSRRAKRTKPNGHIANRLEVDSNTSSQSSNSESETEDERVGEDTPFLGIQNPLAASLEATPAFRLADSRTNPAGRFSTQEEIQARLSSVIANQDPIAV

[7] = system: Neuregulin-1 EGF-like domain; test: small molecules binding NRG1 EGF domain – biochemical, small-molecule microarray, 635 nm fluorescence, primary screen (AID 1081); details: higher = more signal;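 also: binding of the protein to compounds printed on small-molecule microarray slides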
[8] = FRG1 expression reporter modulators in myotubes – cell-based, C2C12 myotubes, firefly/Renilla luciferase, luminescence, FRG1 inhibition for FSHD, primary screen (AID 1084); details: FRG1 promoter luciferase, higher = more signal, called active from +8 up or from −8 down
[9] = small molecules captured by biotinylated probe aFST – biochemical, small-molecule microarray, fluorescence 635/667, stem cell growth factor project, primary screen (AID 1086); details: higher = more signal;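 also: score merges 667 nm fluorescence with signal-to-noise of each printed compound spot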
[10] = binders of probe aHhip on microarray, primary screen, stem cell growth factor project, biochemical, small-molecule microarray, fluorescence 635/667 (AID 1087); details: higher = more signal;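 also: score merges spot fluorescence at 667nm with spot signal to noise ratio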

Structure (SMILES)	composite z-score [1]	composite z-score [2]	composite z-score [3]	composite z-score [4]	composite z-score [5]	composite z-score [6]	composite z-score [7]	z-score [8]	composite z-score [9]	composite z-score [10]
CCCCN1CC=CC23O[C@@H]4C=CCCOC(=O)C4[C@H]2C(=O)N(CCCCCO)[C@@H]3C1=O (stereo not given in full)	-0.376	-0.055	-0.107	-0.0632	-1.06	-0.169	1.46	-0.834 (inactive)	-0.79	0.107
COC(=O)c1c(CC[C@@H](CO)NC(=O)N[C@H](Cc2ccccc2)Cn2cc(-c3ccccn3)nn2)oc(C(C)=O)c1C(=O)OC	-0.241	0.0467	-0.083	0.19	-0.143	0.813	1.09	-0.533 (inactive)	-0.217	-0.271
COC(=O)[C@]1(Cc2ccccc2)N=C(c2ccc(OCCCO)cc2)O[C@@H]1c1ccccc1N=[N+]=[N-]	-0.186	0.179	-0.0268	-0.13	0.473	0.314	0.764	4.51 (inactive)	0.551	0.0373
CC[C@@H]1C=C(C(=O)O)[C@H](c2ccc(C)cc2)N1S(=O)(=O)c1ccc(C)cc1	-0.139	0.719	-0.0246	-0.256	1.1	0.929	1.29	-0.143 (inactive)	0.593	0.126
COCCOC(=O)N1C(=O)[C@@]2(c3cc(C#Cc4ccc(OC)cc4)ccc31)[C@H](c1ccc(O)cc1)N1[C@H](c3ccccc3)[C@H](c3ccccc3)OC(=O)[C@H]1[C@@H]2C(=O)Nc1nc2ccccc2s1	-0.304	0.262	-0.0724	0.554	1.29	1.06	1.24	2.63 (inactive)	0.251	-0.249
C#CCNCc1ccccc1	-0.443	0.0591	-0.114	0.227	0.461	-0.358	0.0262	0.938 (inactive)	-0.115	-0.236
C=CCNC(=O)[C@H]1[C@@H]2C(=O)O[C@@H](c3ccccc3)[C@@H](c3ccccc3)N2[C@@H](c2ccc(OCCO)cc2)[C@]12C(=O)Nc1ccc(C#CCC(C(=O)OC)C(=O)OC)cc12	-0.378	0.632	0.0501	0.441	1.17	1.17	1.18	0.0693 (inactive)	0.452	0.0373
CC(C)CN1C(=O)[C@@]2(c3ccc([N+](=O)[O-])cc3)CC(=O)N(C3CCCCC3)[C@@H]2c2ccc(CO)cc21	0.206	-0.72	-0.0954	-0.991	-0.649	-0.303	-0.429	0.953 (inactive)	-1.09	-0.0994
O=C1OCCC/C=C\[C@H]2OC34C=CCN(c5ccc6ccccc6c5)C(=O)[C@H]3N(CCCCCO)C(=O)[C@@H]4C12 (stereo not given in full)	0.149	-0.763	-0.195	-0.759	-0.367	-0.634	-0.773	0.815 (inactive)	-0.602	-0.169
O=C1NC(=O)C2C1C=CC(C(O)C=Cc1ccc([N+](=O)[O-])cc1)N2Nc1ccc(Cl)cc1Cl (stereo not given)	1.03	0.723	0.136	0.797	1.69	1.87	1.12	0.0592 (inactive)	0.939	0.206
CCCNC(=O)[C@@]1(Sc2ccc(C)cc2)CC(=O)N(Cc2ccccc2C(F)(F)F)[C@@H]1c1ccc(CO)cc1I	-0.0981	2.46	-0.0583	-0.0686	0.267	1.22	1.07	-0.267 (inactive)	0.574	-0.0346
C=CCOC(=O)[C@H]1[C@@H]2C(=O)O[C@@H](c3ccccc3)[C@@H](c3ccccc3)N2[C@@H](c2ccc(OCCOC(=O)[C@@H]3C[C@@H]4C(=O)N5CCC[C@H]5C(=O)N4[C@@H]3c3cccc(OCCO)c3)cc2)[C@]12C(=O)Nc1ccc(I)cc12	-0.34	1.19	-0.104	0.397	0.373	1.05	1.31	0.984 (inactive)	0.447	-0.12
COC(=O)[C@H](Cc1ccccc1)N[C@H](/C=C/C1CC1)[C@@H](O)Cc1ccccc1	0.128	0.1	-0.202	-0.471	-0.567	-0.0373	-0.626	-1.72 (inactive)	-0.474	-0.132
CCOC(=O)C1=CC[C@@H](c2ccc(C(F)(F)F)cc2)N(S(=O)(=O)c2ccc(C)cc2)[C@H]1c1ccccc1	0.371	1.4	0.0917	0.599	1.38	1.3	1.25	-0.364 (inactive)	1.04	-0.0296
COCC(=C=CC[C@H](O)c1ccccc1OCCO)CCO	-0.2	0.32	-0.0747	0.225	-0.626	1.24	0.857	0.212 (inactive)	-0.0019	0.0373
CCOC(=O)C[C@H]1[C@H](OC(=O)c2ccc(C(=O)c3ccccc3)cc2)[C@@H](NC(=O)c2ccccc2)c2cc(OCCCO)ccc2N1C(=O)c1ccccc1	-0.481	0.0554	-0.0376	0.683	0.783	0.636	0.935	-1.48 (inactive)	0.204	0.0053
[N-]=[N+]=Nc1ccccc1C[C@]1(C(=O)NCC(O)CO)N=C(c2ccc(OCCCO)cc2)O[C@H]1c1ccccc1 (stereo not given in full)	0.451	0.533	-0.0328	0.0717	0.641	1.93	0.867	-0.666 (inactive)	1.56	-0.0391
CS(=O)(=O)CCOC(=O)C1=CC(CCCO)=CC(C2CC2)N(Cc2cc3c(cc2Br)OCO3)C=C1C(=O)OCCS(C)(=O)=O (stereo not given)	-0.0672	0.702	-0.0752	0.142	0.6	1.88	1.2	-0.517 (inactive)	0.114	-0.0754
CO[C@H]1O[C@H](CO)[C@@H](OC(=O)Nc2ccc(Br)cc2)[C@@H]2OC(=O)[C@H](Cc3cccc(Br)c3)C/C=C/C[C@@H](Cc3cccc(Br)c3)C(=O)O[C@@H]12	-0.0675	-0.0034	-0.135	0.0489	0.0333	0.72	1.05	1.3 (inactive)	0.388	0.315
O=c1cccc(-c2ccccc2Cl)o1	-0.152	-0.201	-0.0621	0.366	0.772	-0.234	0.311	1.17 (inactive)	0.241	-0.0047
C=CC[C@]1(C(N)=O)COC(c2ccc(OCCCO)cc2)=N1	-0.123	0.38	-0.0407	0.282	0.85	0.0632	1.09	-0.25 (inactive)	0.418	-0.0645
